# Source: PubChem BioAssay (NCATS)
# Inconclusive results are not listed. Where a call stands in place of a potency, no number is given. Activity calls are given as the source filed them. Unless noted, calls come from the whole dose curve; as a rule, active = well fitted curve in the direction sought with a large enough effect; inconclusive = small, poorly fitted or top-dose-only effect, or another doubt; inactive = no such curve, though single readings can be large; an effect the other way counts as inactive or inconclusive.
# Columns and labels:
# [1] = High Content Imaging Cell-Based qHTS for Inhibitors of the mTORC1 Signaling Pathway in MEF Cells (AID 2667);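 note: Tsc2-/- p53-/- MEFs stably re-expressing wild-type Tsc2 exposed 24 h; series mostly up to about 38 µM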
# Summary of the method: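 WT MEFs (Tsc2-/-, p53-/- re-expressing Tsc2), in DMEM + 10% FBS, were treated with compound for 24 h at 37 C. Cells were then fixed and stained for phospho-rpS6 Ser235/236 with propidium iodide as cell count. Values are % positive cells, with thresholds set against rapamycin-treated cells.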
# [2] = Cytometry Cell-Based qHTS for Inhibitors of the mTORC1 Signaling Pathway in MEF cells (AID 2668);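 note: Tsc2-/- p53-/- mouse embryonic fibroblasts stably re-expressing wild-type Tsc2; percent cells positive for phospho-rpS6 Ser235/236 relative to propidium iodide stain; series mostly up to about 38 µM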
# Summary of the method: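 Tsc2-/-, p53-/- MEFs re-expressing WT Tsc2; cpd 24 hrs, 37 degree Celsius; PFA fix, Alexa-488 p-rpS6 (Ser235/236) Ab 2 hrs RT, PI counterstain; Acumen 488nm scan; p-S6/PI ratio → % positive cells; PI count = viability.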
# [3] = Validation screen for small molecules that induce DNA re-replication in MCF 10A normal breast cells (AID 463097); note: nearly all actives have a fitted effect of over 60% in size
# Summary of the method: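 Image-based qHTS: normal breast cells are incubated with compound for 48 hr, stained with Hoechst, and scanned for total nuclear fluorescence. Compounds raising the fraction of nuclei with elevated DNA content count as re-replication inducers.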
# [4] = biological target: Ubiquitin carboxyl-terminal hydrolase 2 (Homo sapiens) (UniProt O75604); experiment: qHTS Validation Assay for Inhibitors of Ubiquitin-specific Protease USP2a Using CHOP2 as the Reporter (AID 463106)
# Summary of the method: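 USP2 core (10 nM final) was preincubated with compound 30 min at RT in pH 8.0 Tris/CaCl2/beta-ME/CHAPS buffer. Ub-CHOP2 and reporter substrate (25 nM final each) were then added, with fluorescence (Ex 485/Em 531) read after 60 min. Data were normalized to NEM full inhibition and fitted to concentration-response curves.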
# [5] = biological target: DNA polymerase III PolC-type (Bacillus subtilis (strain 168)) (UniProt P13267); experiment: qHTS Validation Assay for the Inhibitors of DNA Replication in Gram-Positive Bacteria (AID 485295);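 note: reconstituted holoenzyme with PolC plus beta clamp SSB and primase; PicoGreen fluorescence of double-stranded DNA made on primed circular M13 template; series mostly up to about 57 µM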
# Summary of the method: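 First, compound is mixed with the reconstituted replication complex and held at room temperature. Next, circular single-stranded M13Gori with nucleotides starts synthesis. Finally, PicoGreen in EDTA halts the reaction and stains double-stranded product for fluorescence reading.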
# [6] = biological target: Tumor susceptibility gene 101 protein (Homo sapiens) (UniProt Q99816); experiment: qHTS Validation Assay for Iinhibitors of HIV-1 Budding by Blocking the Interaction of PTAP/TSG101 (AID 485342; calls by dose curve)
# Summary of the method: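 Binding of a FITC-tagged PTAP-motif peptide (50 nM) to the Tsg101 binding domain (10 uM) is monitored by fluorescence polarization. Compounds are pin-delivered before peptide addition, and incubation runs 20 min at room temperature.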
# [7] = qHTS Validation Assay to Find Inhibitors of Chronic Active B-Cell Receptor Signaling (AID 485345; active = well fitted curve in the direction sought with a large enough effect in the main read-out, with a control signal flat, not every such curve was filed as active)
# Summary of the method: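 TMD8 ABC-DLBCL cells stably carrying doxycycline-inducible IkappaBalpha–green luciferase fusion plus unfused red luciferase; compounds 46 uM to 3 nM, 4 h at 37C with doxycycline. Corrected green/red luminescence ratio normalized to 10 uM MG-132 and basal cell wells; curves fitted.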
# [8] = biological target: Beta-2 adrenergic receptor (Homo sapiens) (UniProt P07550); experiment: qHTS validation assay of beta-arrestin-biased ligands of beta2-adrenergic receptor (AID 485366)
# Summary of the method: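 Luminescence from a tTA-responsive luciferase, induced when recombinant beta-arrestin is recruited to recombinant beta2-AR, served as the agonism signal. Cells were exposed to compound for 18 hr at 37 degrees C; titrations spanned up to 46 microM.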
# [9] = biological target: ATP-dependent 6-phosphofructokinase (Trypanosoma brucei brucei) (UniProt O15648); experiment: qHTS Validation Assay to Find Inhibitors of T. brucei phosphofructokinase (AID 485368); conditions: outcome: dose series up to 57.5 µM
# Summary of the method: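 Activity was normalized between 1x (1.25 nM) PFK wells as no inhibition and enzyme-free wells as full inhibition, from luminescence after ADP-Glo detection of ADP made from 0.5 mM F6P and 0.1 mM ATP over 45 min.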
# [10] = biological target: Thioredoxin reductase 1, cytoplasmic (Rattus norvegicus) (UniProt O89049); experiment: qHTS Assay for Substrates of Mammalian Selenoprotein Thioredoxin Reductase 1 (TrxR1) (AID 488772);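 note: NADPH fluorescence in the first read after selenite addition and not the 8 min delta; series mostly up to about 57 µM; a drop in NADPH fluorescence below the no-compound background marks a TrxR1 substrate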
# Summary of the method: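 Quantitative HTS in Tris-HCl buffer at pH 7.5 with EDTA and Tween-20, using rat TrxR1, 400 uM NADPH and 400 uM selenite (final). A fall in initial NADPH fluorescence relative to background marked substrate behaviour.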
# [11] = biological target: Thioredoxin reductase 1, cytoplasmic (Rattus norvegicus) (UniProt O89049); experiment: qHTS Assay for Inhibitors of Mammalian Selenoprotein Thioredoxin Reductase 1 (TrxR1) (AID 488773); conditions: Potency: inhibition;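 note: drop in NADPH fluorescence over an 8 min run after selenite addition; series mostly up to about 57 µM; nearly all actives have a fitted effect of over 40% in size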
# Summary of the method: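 Steps: enzyme (90 nM) plus NADPH (400 uM final), 5 min at ~22 deg C; compound added, 15 min; selenite (400 uM final) added; fluorescence followed for 8 min. Concentration-response curves derived from the normalized delta values.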
# [12] = biological target: Flap endonuclease 1 (Homo sapiens) (UniProt P39748); experiment: qHTS Validation Assay for the Inhibitors of Human Flap endonuclease 1 (FEN1) (AID 488816)
# Summary of the method: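 Human FEN1 (10 nM) preincubated 15 min at room temperature with compounds, then flap DNA substrate added at 50 nM final. Fluorescence read at 0 and 15 min; concentration-response fitted with four-parameter Hill equation.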
# [13] = biological target: Methanococcus maripaludis chaperonin (MmCpn) (UniProt Q6LX38); experiment: High-Throughput Screening for Modulators of Cytosolic Chaperonin Activity: MmCpn Primary Screen (AID 488978);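 note: 50 nM MmCpn enzyme hydrolysing 30 µM ATP at 37 °C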
# Summary of the method: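 Steps: chaperonin 50 nM final; add compound, 5 min RT; start with ATP, 30 uM final; hold 10 min at 37C; add ADP Transcreener HTRF reagent, 5 min; read ex 320, em 590 and 665 nm.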
# [14] = biological target: Transient receptor potential cation channel subfamily V member 1 (Homo sapiens) (UniProt Q8NER1); experiment: HTS Assay for Compounds that Act as Enhancers of the Vanilloid Receptor 1 (AID 488979)
# Summary of the method: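 TRPV1 cells loaded with Fluo-8 calcium dye; compound added and Ca2+ signal (ex 480/em 520 nm) followed 3 min, then capsaicin at EC20 added and read 2 more min to detect enhancement.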
# [15] = biological target: Thyrotropin receptor (Homo sapiens) (UniProt P16473); experiment: qHTS Assay for Antagonists of the Thyroid Stimulating Hormone Receptor (AID 488980); note: series mostly up to about 58 µM
# Summary of the method: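 Readout is cAMP by HTRF competition between cellular cAMP and cAMP-d2 for a cryptate-labelled antibody. Antagonism was assessed in TSHR-transfected HEK293 cells stimulated with 4 nM TSH (EC80, final) in the presence of RO 20-1724.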
# [16] = biological target: D(1A) dopamine receptor (Homo sapiens) (UniProt P21728); experiment: HTS Assay for Allosteric Agonists of the Human D1 Dopamine Receptor: Primary Screen for Agonists (AID 488981)
# Summary of the method: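 Tetracycline-induced HEK293 Trex D1 cells with forced coupling to calcium, loaded with no-wash calcium dye; kinetic fluorescence read 180 s after compound addition for agonism, then a further 180 s after an EC20 dopamine challenge for potentiation.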
# [17] = Quantitative high throughput screen for delayed death inhibitors of the malarial parasite plastid, 96 hour incubation (AID 488745); note: nearly all actives have a fitted effect of over 70% in size; note: potency is the fitted concentration of half-maximal effect
# Summary of the method: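 Growth of reporter-bearing P. falciparum in red cells is measured after 96 h with compound, covering two erythrocytic cycles. Luminescence from the integrated luciferase serves as the growth signal.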
# [18] = Quantitative high throughput screen for delayed death inhibitors of the malarial parasite plastid, 48 hour incubation (AID 488752); note: nearly all actives have a fitted effect of over 65% in size
# Summary of the method: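 One parasite generation (48 h, 37 C, 5% CO2) of luciferase-reporter P. falciparum in erythrocytes is run with test compound; decreased luminescence indicates inhibited growth.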
# [19] = biological target: M-phase phosphoprotein 8 (Homo sapiens) (UniProt Q99549); experiment: qHTS Validation Assay for Inhibitors for MPP8 Chromodomain Interactions with Methylated Histone Tails (AID 488949);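 note: 50 nM MPP8 with 50 nM peptide preformed then compounds added for 30 min; AlphaScreen signal from MPP8 chromodomain bound to biotinylated H3K9me3 peptide; top concentration of the series differs between compounds; nearly all actives have a fitted effect of over 55% in size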
# Summary of the method: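 50 nM MPP8 + 50 nM b-H3K9me3 peptide, PBS pH 7.4/0.01% Tween-20, 30 min RT; + cpd 30 min RT; + AlphaScreen donor/Ni-chelate acceptor beads 10 ug/mL final, 30 min dark; luminescence read.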
# [20] = biological target: Chromobox protein homolog 1 (Homo sapiens) (UniProt P83916); experiment: qHTS Validation Assay for Inhibitors of HP1-beta Chromodomain Interactions with Methylated Histone Tails (AID 488953);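 note: loss of AlphaScreen luminescence from HP1-beta binding biotinylated H3K9me3 peptide; series mostly up to about 110 µM; nearly all actives have a fitted effect of over 50% in size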
# Summary of the method: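 Measured as loss of AlphaScreen luminescence from streptavidin donor and nickel acceptor beads (10 ug/mL final) bridging HP1-beta and biotin-H3(1-18)K9me3, each 50 nM. Compounds met the preassembled complex for 30 min at RT.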
# Sequence of Beta-2 adrenergic receptor (Homo sapiens) (P07550 whole entry, looked up): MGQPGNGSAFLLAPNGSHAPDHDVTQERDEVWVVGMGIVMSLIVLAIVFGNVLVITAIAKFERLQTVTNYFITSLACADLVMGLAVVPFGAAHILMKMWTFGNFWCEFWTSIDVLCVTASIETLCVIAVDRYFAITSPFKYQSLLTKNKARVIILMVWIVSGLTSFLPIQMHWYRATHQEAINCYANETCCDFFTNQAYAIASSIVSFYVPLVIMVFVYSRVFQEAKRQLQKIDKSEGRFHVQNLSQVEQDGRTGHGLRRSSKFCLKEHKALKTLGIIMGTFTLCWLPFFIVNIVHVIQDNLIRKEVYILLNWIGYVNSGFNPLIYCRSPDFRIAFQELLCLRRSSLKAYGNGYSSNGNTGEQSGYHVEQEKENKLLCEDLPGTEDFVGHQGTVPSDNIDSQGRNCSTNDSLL
# Sequence of Chromobox protein homolog 1 (Homo sapiens) (P83916 whole entry, looked up): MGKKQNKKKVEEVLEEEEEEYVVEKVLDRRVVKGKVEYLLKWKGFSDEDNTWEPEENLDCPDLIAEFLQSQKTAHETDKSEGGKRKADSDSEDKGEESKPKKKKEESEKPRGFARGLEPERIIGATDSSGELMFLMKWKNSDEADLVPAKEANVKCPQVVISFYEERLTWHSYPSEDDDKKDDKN
# Sequence of Tumor susceptibility gene 101 protein (Homo sapiens) (Q99816 whole entry, looked up, the tested form may be a part): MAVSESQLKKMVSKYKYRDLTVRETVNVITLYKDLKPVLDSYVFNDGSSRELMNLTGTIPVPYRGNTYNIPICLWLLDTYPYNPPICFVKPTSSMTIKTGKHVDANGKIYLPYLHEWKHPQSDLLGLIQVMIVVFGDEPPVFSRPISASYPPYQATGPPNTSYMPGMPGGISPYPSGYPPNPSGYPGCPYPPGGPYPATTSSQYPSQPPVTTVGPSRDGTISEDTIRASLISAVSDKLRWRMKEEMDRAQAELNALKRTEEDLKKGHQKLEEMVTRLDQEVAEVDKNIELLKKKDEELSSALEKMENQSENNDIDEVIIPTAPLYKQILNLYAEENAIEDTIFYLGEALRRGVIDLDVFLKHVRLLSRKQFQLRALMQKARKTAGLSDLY
# Sequence of Ubiquitin carboxyl-terminal hydrolase 2 (Homo sapiens) (O75604 whole entry, looked up): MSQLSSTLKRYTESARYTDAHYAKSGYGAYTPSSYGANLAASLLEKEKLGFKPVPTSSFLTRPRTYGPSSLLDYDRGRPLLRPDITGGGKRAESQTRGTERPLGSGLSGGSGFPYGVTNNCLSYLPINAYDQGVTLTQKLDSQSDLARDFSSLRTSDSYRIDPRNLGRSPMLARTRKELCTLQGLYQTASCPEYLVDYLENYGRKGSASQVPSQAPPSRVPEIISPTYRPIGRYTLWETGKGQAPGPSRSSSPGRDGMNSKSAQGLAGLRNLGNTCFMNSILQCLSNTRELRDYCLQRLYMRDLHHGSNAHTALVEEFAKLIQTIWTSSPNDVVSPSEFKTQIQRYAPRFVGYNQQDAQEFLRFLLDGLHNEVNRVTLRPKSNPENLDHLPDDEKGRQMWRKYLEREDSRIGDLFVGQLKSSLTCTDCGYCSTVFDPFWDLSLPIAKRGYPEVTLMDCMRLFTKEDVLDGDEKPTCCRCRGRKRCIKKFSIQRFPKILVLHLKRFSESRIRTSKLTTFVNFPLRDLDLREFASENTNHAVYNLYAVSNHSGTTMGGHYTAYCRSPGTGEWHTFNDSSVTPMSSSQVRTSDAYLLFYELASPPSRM
# Sequence of Thioredoxin reductase 1, cytoplasmic (Rattus norvegicus) (O89049 whole entry, looked up): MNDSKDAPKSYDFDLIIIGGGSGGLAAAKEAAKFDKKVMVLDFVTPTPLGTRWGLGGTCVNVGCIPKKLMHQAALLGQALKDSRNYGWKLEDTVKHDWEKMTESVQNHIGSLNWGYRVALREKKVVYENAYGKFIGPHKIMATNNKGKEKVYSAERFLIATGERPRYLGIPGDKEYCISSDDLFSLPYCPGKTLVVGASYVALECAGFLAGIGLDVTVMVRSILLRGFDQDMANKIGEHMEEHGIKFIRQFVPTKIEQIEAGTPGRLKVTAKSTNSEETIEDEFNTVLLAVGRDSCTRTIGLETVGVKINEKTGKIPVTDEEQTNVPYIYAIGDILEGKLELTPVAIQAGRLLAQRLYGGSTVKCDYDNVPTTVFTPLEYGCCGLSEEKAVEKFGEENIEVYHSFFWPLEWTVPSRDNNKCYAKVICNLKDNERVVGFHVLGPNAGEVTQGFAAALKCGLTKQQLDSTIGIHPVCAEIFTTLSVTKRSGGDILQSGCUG
# Sequence of D(1A) dopamine receptor (Homo sapiens) (P21728 whole entry, looked up): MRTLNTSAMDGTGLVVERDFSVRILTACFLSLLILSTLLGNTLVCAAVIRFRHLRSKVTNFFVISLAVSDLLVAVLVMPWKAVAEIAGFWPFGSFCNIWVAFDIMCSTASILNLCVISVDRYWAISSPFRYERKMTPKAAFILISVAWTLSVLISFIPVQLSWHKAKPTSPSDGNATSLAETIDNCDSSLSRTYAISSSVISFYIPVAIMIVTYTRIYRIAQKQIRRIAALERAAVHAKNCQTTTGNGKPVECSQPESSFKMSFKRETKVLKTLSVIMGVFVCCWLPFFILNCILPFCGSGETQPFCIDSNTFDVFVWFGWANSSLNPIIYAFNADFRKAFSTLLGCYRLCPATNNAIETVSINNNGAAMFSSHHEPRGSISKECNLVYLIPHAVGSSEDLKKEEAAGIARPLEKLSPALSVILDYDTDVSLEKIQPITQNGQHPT
# Sequence of Methanococcus maripaludis chaperonin (MmCpn) (Q6LX38 1-543): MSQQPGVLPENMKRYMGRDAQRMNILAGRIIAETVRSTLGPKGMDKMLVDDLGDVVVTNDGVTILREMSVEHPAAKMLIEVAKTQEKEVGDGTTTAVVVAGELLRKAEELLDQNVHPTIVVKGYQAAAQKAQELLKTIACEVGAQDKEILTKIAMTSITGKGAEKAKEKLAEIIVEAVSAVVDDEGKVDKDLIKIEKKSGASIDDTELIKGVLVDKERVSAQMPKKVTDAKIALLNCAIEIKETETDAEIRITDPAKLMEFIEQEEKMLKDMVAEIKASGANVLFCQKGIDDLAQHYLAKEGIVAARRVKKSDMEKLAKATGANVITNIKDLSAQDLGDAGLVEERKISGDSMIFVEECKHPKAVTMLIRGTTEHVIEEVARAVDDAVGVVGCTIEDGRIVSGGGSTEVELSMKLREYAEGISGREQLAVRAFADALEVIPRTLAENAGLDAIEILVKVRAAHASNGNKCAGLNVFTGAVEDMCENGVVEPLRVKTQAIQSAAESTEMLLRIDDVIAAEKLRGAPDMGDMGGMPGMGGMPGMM
# Sequence of Flap endonuclease 1 (Homo sapiens) (P39748 whole entry, looked up): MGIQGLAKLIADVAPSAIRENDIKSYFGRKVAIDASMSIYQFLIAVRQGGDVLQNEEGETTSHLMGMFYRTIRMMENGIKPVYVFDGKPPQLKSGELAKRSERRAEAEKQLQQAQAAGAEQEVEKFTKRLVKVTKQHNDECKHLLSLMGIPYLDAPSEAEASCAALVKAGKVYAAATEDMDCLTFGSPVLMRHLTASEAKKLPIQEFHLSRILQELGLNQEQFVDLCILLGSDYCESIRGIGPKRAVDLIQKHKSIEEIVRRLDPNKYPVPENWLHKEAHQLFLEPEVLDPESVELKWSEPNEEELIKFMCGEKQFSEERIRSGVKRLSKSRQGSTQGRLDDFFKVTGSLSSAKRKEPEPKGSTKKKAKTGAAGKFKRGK
# Sequence of Transient receptor potential cation channel subfamily V member 1 (Homo sapiens) (Q8NER1 whole entry, looked up): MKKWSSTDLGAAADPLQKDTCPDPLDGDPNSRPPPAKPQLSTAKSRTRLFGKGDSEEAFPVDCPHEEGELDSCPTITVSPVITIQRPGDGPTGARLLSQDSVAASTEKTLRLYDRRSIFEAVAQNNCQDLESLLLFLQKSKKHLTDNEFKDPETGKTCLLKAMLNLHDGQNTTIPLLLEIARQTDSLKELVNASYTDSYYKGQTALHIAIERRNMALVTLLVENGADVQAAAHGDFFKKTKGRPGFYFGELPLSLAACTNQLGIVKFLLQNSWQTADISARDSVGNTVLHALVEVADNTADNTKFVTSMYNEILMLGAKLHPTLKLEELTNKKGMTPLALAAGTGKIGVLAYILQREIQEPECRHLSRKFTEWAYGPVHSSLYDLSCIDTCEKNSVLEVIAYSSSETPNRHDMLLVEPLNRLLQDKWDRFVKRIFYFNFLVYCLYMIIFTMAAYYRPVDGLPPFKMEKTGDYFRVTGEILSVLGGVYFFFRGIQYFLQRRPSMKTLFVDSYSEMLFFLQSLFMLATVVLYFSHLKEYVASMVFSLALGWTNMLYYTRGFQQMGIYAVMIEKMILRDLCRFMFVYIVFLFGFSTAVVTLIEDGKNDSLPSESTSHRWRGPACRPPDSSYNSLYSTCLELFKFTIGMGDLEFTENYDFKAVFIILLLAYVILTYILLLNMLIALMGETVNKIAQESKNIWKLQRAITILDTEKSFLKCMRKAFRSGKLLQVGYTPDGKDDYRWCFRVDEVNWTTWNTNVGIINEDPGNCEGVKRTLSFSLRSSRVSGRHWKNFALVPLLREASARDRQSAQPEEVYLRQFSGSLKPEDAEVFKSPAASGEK
# Sequence of ATP-dependent 6-phosphofructokinase (Trypanosoma brucei brucei) (O15648 whole entry, looked up): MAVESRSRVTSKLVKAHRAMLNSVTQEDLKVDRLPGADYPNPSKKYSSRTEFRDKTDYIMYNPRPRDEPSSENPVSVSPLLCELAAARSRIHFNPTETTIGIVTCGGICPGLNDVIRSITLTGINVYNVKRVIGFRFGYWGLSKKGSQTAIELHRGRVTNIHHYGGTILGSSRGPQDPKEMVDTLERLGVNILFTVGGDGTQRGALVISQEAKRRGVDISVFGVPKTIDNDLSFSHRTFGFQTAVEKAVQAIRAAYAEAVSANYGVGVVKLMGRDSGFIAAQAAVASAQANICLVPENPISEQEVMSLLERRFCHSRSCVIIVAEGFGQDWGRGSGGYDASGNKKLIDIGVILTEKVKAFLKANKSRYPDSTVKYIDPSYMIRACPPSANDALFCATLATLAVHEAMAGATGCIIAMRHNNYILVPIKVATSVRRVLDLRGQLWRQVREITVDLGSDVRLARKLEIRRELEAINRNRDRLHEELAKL
SMILES,Potency [1],Potency [2],Potency [3],outcome [4],Potency [5],outcome [6],Potency [7],outcome [8],outcome [9],outcome [10],Potency [11],Potency [12],outcome [13],outcome [14],outcome [15],Potency [16],Potency [17],Potency [18],Potency [19],Potency [20]
CCCN1C[C@H](CSC)C[C@@H]2c3cccc4[nH]cc(c34)C[C@H]21,inactive,inactive,inactive,inactive,inactive,inactive,inactive,inactive,inactive,inactive,inactive,inactive,inactive,inactive,inactive,inactive,–,–,–,–
CC(=O)Oc1cc(C(C)C)c(OCCN(C)C)cc1C,inactive,inactive,inactive,inactive,inactive,inactive,inactive,inactive,inactive,inactive,inactive,inactive,inactive,inactive,inactive,inactive,inactive,inactive,inactive,inactive
CC(C)COCC(CN(Cc1ccccc1)c1ccccc1)N1CCCC1 (stereo unspecified),inactive,inactive,inactive,inactive,inactive,inactive,inactive,inactive,–,inactive,inactive,inactive,inactive,inactive,–,inactive,inactive,inactive,inactive,inactive
O=C(O)CN(CCOCCOCCN(CC(=O)O)CC(=O)O)CC(=O)O,inactive,inactive,inactive,inactive,inactive,inactive,inactive,inactive,–,inactive,inactive,inactive,–,inactive,inactive,inactive,inactive,inactive,inactive,inactive
CNCCC(Oc1ccccc1OC)c1ccccc1 (stereo unspecified),inactive,inactive,inactive,inactive,inactive,inactive,inactive,inactive,–,inactive,inactive,inactive,inactive,inactive,inactive,inactive,inactive,inactive,inactive,inactive
O=C1CC2(CCCC2)CC(=O)N1CCCCN1CCN(c2ncccn2)CC1,inactive,inactive,inactive,inactive,inactive,inactive,inactive,inactive,–,inactive,inactive,inactive,inactive,inactive,inactive,inactive,inactive,inactive,inactive,–
COc1ccc([C@@H]2Sc3ccccc3N(CCN(C)C)C(=O)[C@@H]2OC(C)=O)cc1,inactive,inactive,inactive,inactive,inactive,inactive,inactive,inactive,–,inactive,–,–,inactive,–,inactive,inactive,inactive,inactive,–,inactive
CCCCCN(CCCCC)C(=O)C(CCC(=O)O)NC(=O)c1ccc(Cl)c(Cl)c1 (stereo unspecified),inactive,inactive,inactive,inactive,inactive,inactive,inactive,inactive,–,inactive,inactive,inactive,–,inactive,inactive,–,inactive,inactive,–,inactive
Cc1scc2c1N(C(=O)CN1CCN(C)CC1)c1ccccc1NC2=O,inactive,inactive,inactive,inactive,inactive,inactive,inactive,inactive,–,inactive,–,–,inactive,inactive,inactive,inactive,inactive,inactive,inactive,–
Cc1ccc(=O)n(-c2ccccc2)c1,inactive,inactive,inactive,inactive,inactive,inactive,inactive,inactive,–,inactive,inactive,inactive,inactive,inactive,inactive,inactive,inactive,inactive,–,inactive
O=C(O)CN(CCN(CC(=O)O)CC(=O)O)CCN(CC(=O)O)CC(=O)O,inactive,inactive,inactive,inactive,inactive,inactive,inactive,inactive,–,inactive,inactive,inactive,inactive,inactive,–,inactive,–,inactive,inactive,inactive
OCCN1CCN(CCCN2c3ccccc3C=Cc3ccccc32)CC1,inactive,inactive,inactive,inactive,inactive,inactive,inactive,inactive,–,–,inactive,inactive,inactive,inactive,inactive,inactive,13.1 µM (active),–,inactive,–
c1cnc(N2CCN(Cc3ccc4c(c3)OCO4)CC2)nc1,inactive,inactive,inactive,inactive,inactive,inactive,inactive,inactive,–,inactive,inactive,–,–,inactive,inactive,inactive,inactive,inactive,–,inactive
CCN(CC)CC(=O)Nc1c(C)cccc1C,inactive,inactive,inactive,inactive,inactive,inactive,inactive,inactive,–,inactive,inactive,inactive,inactive,inactive,inactive,inactive,inactive,inactive,–,inactive
CCCN(CCC)C(=O)C(CCC(=O)O)NC(=O)c1ccccc1 (stereo unspecified),inactive,inactive,inactive,inactive,inactive,inactive,inactive,inactive,–,inactive,inactive,inactive,–,inactive,–,inactive,inactive,inactive,inactive,inactive
NC(Cc1ccc(Cl)cc1)C(=O)O (stereo unspecified),inactive,inactive,inactive,inactive,inactive,inactive,inactive,inactive,–,inactive,inactive,inactive,inactive,inactive,inactive,inactive,inactive,inactive,inactive,–
